Screening data: PubChem BioAssay, several laboratories
In the library only some 4% were active in any assay of this set; here they are far more common.
ADAM10 inh: inhibits human ADAM10; O14672; recombinant ADAM10, EDANS/DABCYL FRET peptide cleavage, 3 h; inhibition, % at 7 µM; hit rate 0.62% among 370,000;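 active = inhibition above a per-campaign cutoff equal to the mean of compounds falling between control-based bounds plus 3 SD, cut at about 20% in these data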;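 also: 0% = DMSO wells while the 100% control is not disclosed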
aDG glyco act: alpha-DG glycosylation activation; AID 624168; Pro5-aDG cells, alpha-DG glycosylation AlphaScreen (IIH6); 0% Pro5, 100% B10-LARGE cell signal; activation, % at 10 µM; hit rate 0.22% among 360,000;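 active = activation of at least 8% versus controls, or a plate z-score of at least 8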;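 also: Pro5 are CHO cells carrying HIG-tagged alpha-DG that lacks glycosylation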
ADAM17 inh: inhibits human ADAM17 | inhibition, % at 6.95 µM | P78536 | hit rate 0.83% among 370,000 | recombinant ADAM17, EDANS/DABCYL FRET peptide cleavage;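 active = inhibition above the mean of compounds lying between control limits plus 3 SD, set per campaign, cut at about 8.5% in these data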;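 also: 0% = DMSO-only wells as the low control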
Target sequence (P78536 215-824 limits assumed): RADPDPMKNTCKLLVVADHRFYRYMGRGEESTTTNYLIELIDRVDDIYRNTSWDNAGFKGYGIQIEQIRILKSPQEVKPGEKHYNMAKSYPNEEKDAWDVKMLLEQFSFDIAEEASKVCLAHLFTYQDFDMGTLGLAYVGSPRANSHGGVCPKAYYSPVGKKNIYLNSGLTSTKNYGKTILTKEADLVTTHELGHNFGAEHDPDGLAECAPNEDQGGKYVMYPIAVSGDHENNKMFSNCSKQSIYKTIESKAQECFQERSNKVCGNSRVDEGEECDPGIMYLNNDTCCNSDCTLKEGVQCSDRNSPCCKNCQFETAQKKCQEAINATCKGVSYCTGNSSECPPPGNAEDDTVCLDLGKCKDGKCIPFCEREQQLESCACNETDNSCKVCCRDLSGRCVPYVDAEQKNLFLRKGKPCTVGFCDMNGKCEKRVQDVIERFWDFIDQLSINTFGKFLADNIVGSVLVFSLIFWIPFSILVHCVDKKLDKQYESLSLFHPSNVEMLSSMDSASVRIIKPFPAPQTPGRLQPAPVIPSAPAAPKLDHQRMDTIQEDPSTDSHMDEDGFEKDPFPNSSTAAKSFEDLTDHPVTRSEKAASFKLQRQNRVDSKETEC
NR3A LBD binder: NR3A (human) ligand-binding domain modulation. AID 1259313. hit rate 2.5% among 340,000. NR3A LBD differential scanning fluorimetry, Tm shift; 0% = protein alone, 100% = glycine-bound protein. Tm shift relative to glycine control, % at 25 µM;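 active = melting temperature shift of at least 10% of the positive control shift, at one fixed dose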
FAS-TE inh: inhibitors of human fatty acid synthase thioesterase domain; hit rate 0.67% among 360,000; AID 602261; inhibition, % at 15 µM; recombinant FAS-TE, OMFH fluorogenic substrate, fluorescence endpoint; P49327;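 active = compounds whose normalised, plate-corrected inhibition of enzyme fluorescence in the single-dose primary screen is 50% or more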;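 also: 0% = DMSO with enzyme and 100% = substrate without enzyme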
FAS-TE conf: confirmation of human fatty acid synthase thioesterase inhibitors | hit rate 45% among 2,300 | shares compounds with FAS-TE inh | recombinant FAS-TE, OMFH fluorogenic substrate, fluorescence | inhibition, % at 15 µM;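 active = compounds inhibiting the enzyme by at least 50% at 15 µM in any one of the replicates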;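 also: 0% = enzyme with DMSO only and 100% = wells lacking enzyme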
Active calls of the source: *; i = inactive; / = no result given.

SMILES | ADAM10 inh | aDG glyco act | ADAM17 inh | NR3A LBD binder | FAS-TE inh | FAS-TE conf
CCN(CC)C(=O)CSc1nnc(NC(=O)CCc2ccccc2)s1 | 6 | 0 | -2 | 1 | -13 | /
Cc1cc(C(=O)N/N=C/c2c[nH]c3ccccc23)c(C)o1 | -8 | 0 | 1 | 8 | -2 | /
CS(=O)(=O)c1cccc(C(=O)OCC(=O)NCc2cccs2)c1 | -20 | 0 | -1 | 0 | -6 | /
C[C@@H]1CN([C@@H](C)CO)C(=O)c2cc(NC(=O)C3CCCCC3)ccc2O[C@@H](C)CCCCO[C@H]1CN(C)S(=O)(=O)c1ccc(Cl)cc1 | 16 | 2 | 7 | / | 81* | 8
Nc1c(C(=O)Nc2ccccc2F)sc2nc(-c3ccco3)ccc12 | -443 | 0 | -133 | 3 | -4 | /
CCCCn1c(CN2CCN(c3cccc(Cl)c3)CC2)nc2c1c(=O)n(C)c(=O)n2C | 7 | 1 | 4 | -2 | 71* | 54*
CC1CC(C)CN(C(=O)C(C)N(C)CC(=O)Nc2ccc(Cl)cc2)C1 (stereo not given) | -1 | 1 | 3 | 0 | 1 | /
CSc1ccc(C(=O)NCC(=O)O)cc1[N+](=O)[O-] | 10 | 0 | 0 | -1 | -3 | /
Cc1ccc(S(=O)(=O)N2CCN(C)CC2)cc1C | 2 | 0 | 1 | 2 | -3 | /
COc1cc2c(-c3ccc4cc[nH]c4c3)c(-c3ccc(C#N)cc3)oc(=O)c2cc1OC | -174 | 0 | -49 | 1 | 67* | 11
N#CCC(=N)N1CCN(c2ccccc2Cl)CC1 | 3 | 0 | -6 | 0 | 0 | /
Cc1nnc2n(Cc3ccccc3)c(=O)c3c4c(sc3n12)COC(C(C)C)C4 (stereo not given) | 8 | 0 | 2 | -1 | 55* | 6
COc1ccc2[nH]c3c(c2c1)CCN1C(=O)C(CC(=O)NCCC2=CCCCC2)C[C@H](C(=O)N2CCOCC2)[C@@]31CCC1CCCC1 (stereo not given in full) | -1 | 0 | -3 | 0 | 67* | 69*
COc1ccc(C2CC(c3cccs3)=NN2C(=O)CSc2nc(=O)n3cc(C)ccc3n2)cc1 (stereo not given) | -4 | 0 | 1 | 3 | 53* | 4
O=C(c1cccs1)N(Cc1nc2sc3c(c2c(=O)[nH]1)CCCC3)C1CCCC1 | -6 | 0 | -4 | -14 | 11 | /
CCCCc1nnc(NC(=O)CCS(=O)(=O)c2ccc(Cl)cc2)s1 | -10 | 1 | -4 | 0 | -4 | /
O=C1CC(c2cccc([N+](=O)[O-])c2)c2cc3c(cc2N1)CCC3 (stereo not given) | 12 | 1 | 1 | -2 | 51* | 33*
CC(=O)N1CCCC(C)(C(=O)N(C)Cc2cccc3ccccc23)C1 (stereo not given) | -2 | 0 | 1 | / | -4 | /
C=CCn1c(=S)[nH]c2cc(C(=O)N3CCN(c4ccccc4OC)CC3)ccc2c1=O | 3 | 0 | -1 | 0 | 54* | 58*
Cc1ccc(C(=O)N/C(=C\c2cn(S(=O)(=O)N(C)C)c3ccccc23)C(=O)NCCN2CCOCC2)cc1 | 5 | 0 | -1 | -1 | 60* | 67*
CC(C)CCSc1nc(N)c(C#N)cc1C#N | -78 | 0 | -29 | -3 | 65* | 9
C[C@@]12C(=O)Nc3cc(Cl)ccc3C(=O)N1[C@H]1c3cc(Br)ccc3OC[C@@H]1[C@@H]2c1ccccc1 | -1 | 0 | -3 | -9 | 80* | 8
COc1ccccc1NS(=O)(=O)c1cc(NC(=O)/C=C/c2cccs2)ccc1N1CCOCC1 | -5 | -1 | 3 | 3 | 82* | 22
CC(=O)c1cc(C#N)c(SCCC(C)C)nc1C | / | 0 | / | 1 | 56* | 48
Cc1cc(NC(=O)COC(=O)c2ccccc2NCCO)no1 | i | 0 | i | 2 | -3 | /
SMILES | ADAM10 inh | aDG glyco act | ADAM17 inh | NR3A LBD binder | FAS-TE inh | FAS-TE conf
CCOc1ccc(S(=O)(=O)N2CCOCC2)cc1NC(=O)C1CSC2(C)CCC(=O)N12 (stereo not given) | 0 | 0 | 5 | -2 | -4 | /
O=C1C(N2CCOCC2)=Cc2cccc3cccc1c23 | -46 | 0 | -14 | / | -34 | /
O=C(COc1ccc([N+](=O)[O-])cc1)N1CCc2ccccc2C1 | 10 | 0 | -3 | -4 | 70* | 83*
Cc1ccc2c(Cl)cc(Cl)c(OCC(=O)Nc3cc(S(=O)(=O)N(C)C)ccc3C)c2n1 | 3 | 0 | 0 | -6 | 52* | 2
O=[N+]([O-])c1cccc(-c2ccc(SCc3cccnc3)nn2)c1 | 14 | 0 | -3 | 0 | 53* | 58*
Cn1cc2ccc([N+](=O)[O-])cc2n1 | 3 | 0 | -6 | 3 | 1 | /
CC1CCCCN1C(=O)COC(=O)c1cc([N+](=O)[O-])ccc1N1CCOCC1 (stereo not given) | 1 | 1 | 1 | 1 | 54* | 57*
O=C(Nc1cccc(S(=O)(=O)N2CCOCC2)c1)c1cn(-c2ccccc2)nc1-c1ccccc1 | 11 | 0 | 3 | 6 | 51* | 20
CCc1ccc([C@H]2C[C@H]3[C@H]4C(=O)N(c5ccccc5)C(=O)[C@H]4CC(=O)[C@@H]3CN2S(=O)(=O)c2ccc(C)cc2)cc1 | 17 | 0 | 4 | / | 74* | 13
CN(C(=O)CCc1nnc(CCCCc2ccccc2)o1)C1CC(C)(C)NC(C)(C)C1 | -5 | 0 | -3 | 1 | -2 | /
COc1ccc(C(=O)N/C(=C\c2cn(S(=O)(=O)N(C)C)c3ccccc23)C(=O)NCCCn2ccnc2)cc1 | 2 | 0 | 4 | 3 | 54* | 38
COc1ccc(-c2nn(-c3ccccc3)cc2/C=N/n2cnnc2)cc1OC | -5 | 1 | -5 | 0 | -6 | /
CCSc1n[nH]c2nc3c(c(=O)n12)C1(CCCC1)Cc1ccccc1-3 | -43 | 0 | -15 | -4 | -35 | /
Cc1c(C(=O)N2CCc3ccccc3C2)oc2ccc(S(=O)(=O)N3CC(C)CC(C)C3)cc12 (stereo not given) | 13 | 0 | 7 | -1 | 52* | 4
Cc1ccc(S(=O)(=O)N(C)C)cc1-n1c(SCC(=O)Nc2ccc(F)c(F)c2F)nc2ccccc2c1=O | 15 | -1 | 7 | -3 | 68* | 38
CCOc1ncccc1C(=O)N(C)CC(=O)Nc1ccc(C)cc1 | -4 | 0 | 0 | 0 | -9 | /
O=C1C=C(c2ccc(Cl)c(C(F)(F)F)c2)C[C@@H](c2ccc(Cl)cc2)C1 | 11 | 0 | 1 | -16 | 54* | 33
COC(=O)c1sc2ccccc2c1NC(=O)c1ccc(S(=O)(=O)N2CCCCC2)cc1 | 5 | 0 | 2 | 2 | 62* | 32
C/C(=N/Nc1nc(C)cc(-c2ccccc2)n1)c1ccco1 | -7 | 0 | -5 | -1 | -2 | /
CC(=O)NCCNc1nc2cc(-c3cccc(C(F)(F)F)c3)sc2c(=O)n1C | -41 | 0 | -10 | / | 4 | /
COc1c(F)c(F)c(C(=O)Nc2ccccc2N2CCN(C(=O)C(C)C)CC2)c(F)c1F | -3 | 1 | 2 | -1 | 3 | /
Cc1ccnc(NC(=O)CCC2COc3ccccc3O2)c1 (stereo not given) | 2 | 0 | -5 | 0 | 2 | /
Fc1ccc(CN2C3=NCCCN3c3ccccc32)cc1 | -4 | 0 | -3 | 2 | -14 | /
